From PubChem
Shown are actives, neighbours in structure and some others; about 2.3% of the full set was active somewhere.
Gli-Sufu block: Gli-Sufu pathway antagonists, primary screen, luciferase luminescence, Sufu-KO-LIGHT cells, uHTS; Sufu-KO-LIGHT fibroblasts, Gli luciferase reporter luminescence; inhibition, % at 5 µM; actives 0.74% (n = 340,000);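 active means inhibition above about 55%, limit read from the data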
TAG inh: inhibitors of triacylglycerol accumulation, primary screen, cell-based, uHTS, fluorescence, H9c2. H9c2 cells, Nile Red lipid (TAG) fluorescence; cells loaded with 200 µM oleic acid. inhibition, % at 12.5 µM. actives 0.66% (n = 230,000). AID 651582, 2012;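 active means pattern-corrected inhibition of lipid staining of at least 50% with the nuclear-stain viability signal not falling by more than 50%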
Jurkat NFkB inh: inhibitors of induced NF-kB luciferase reporter, primary screen, TCR NF-kB activation inhibitor project, cell-based, luminescence, uHTS. Jurkat, PMA/ionomycin-induced NF-kB luciferase reporter. inhibition, % at 4 µM. actives 0.53% (n = 330,000). AID 435003, 2010; in the data active means inhibition above about 50%
aSyn 5UTR inh: MLPCN primary screen, SNCA 5' untranslated region; alpha-synuclein 5'UTR reporter, inhibitor activity; inhibition, % (tested at 7.5 µM); actives 0.82% (n = 300,000); in the data active means inhibition above about 60%;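 further: H4 neuroglioblastoma cells stably carrying SNCA 5'UTR luciferase fusion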
Shn3 inh set2: reduction of Shn3 3'UTR firefly luciferase signal, primary screen, Schnurri-3 inhibitor project, cell-based, Clone20 osteoblasts, set 2 | actives 0.52% (n = 360,000) | Clone20 osteoblast Shn3 3'UTR firefly luciferase, 24 h | inhibition, % at 12.5 µM;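 active means mean inhibition of at least 75% with every replicate also reaching 75%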
697 NFkB inh: inhibitors of PMA/ionomycin-induced NF-kB reporter, 697 cells, primary screen, B-cell NF-kB inhibitor project, cell-based, luminescence, uHTS | inhibition, % at 4 µM | actives 0.33% (n = 330,000) | 697 B-cell NF-kB luciferase reporter, 16 h; in the data active means inhibition above about 35%
Gli-Sufu confirm: Gli-SUFU pathway antagonists, confirmation, single concentration, luciferase luminescence, Sufu-KO-LIGHT cells; shares compounds with Gli-Sufu block; Gli luciferase reporter; inhibition, % at 5 µM; actives 40% (n = 2,500);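 active means mean inhibition at 5 µM reaching about 45%, limit read from the data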
Gli cytotox: cytotoxicity in Sufu-KO-LIGHT cells, confirmation, cytotoxicity control for Gli-SUFU antagonist project, cell-based, ATP luminescence, single concentration. shares compounds with Gli-Sufu block. actives 32% (n = 2,500). AID 651994, 2013. cytotoxicity, % at 5 µM;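 active means mean cytotoxicity at 5 µM above about 25%, limit read from the data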;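 further: cells exposed to compound overnight for roughly 16 to 18 hours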
Wnt3a cs: Wnt3a reporter signal inhibition, confirmation, counter-screen for Gli-SUFU antagonist project, Wnt-LIGHT cells, luminescence, single concentration | inhibition, % at 6.25 µM | AID 651995, 2013 | Wnt3a-driven luciferase reporter | actives 20% (n = 2,500) | shares compounds with Gli-Sufu block;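 active means mean inhibition above about 25%, limit read from the data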
Each line names hits and unclear results; the compound was inactive in the other large screens (follow-up assays come after a bar, where shown).

CN1CCC(=C2c3ccccc3Sc3ccccc32)CC1	Gli-Sufu block 56 (no result: Jurkat NFkB inh, aSyn 5UTR inh, 697 NFkB inh) | Gli-Sufu confirm inactive | Gli cytotox 37 | Wnt3a cs inactive
COc1ccccc1N=Nc1nc(-c2ccccc2)c(-c2ccccc2)[nH]1	none (no result: TAG inh, Jurkat NFkB inh, 697 NFkB inh)
CCOc1ccc(CN(C)CC(=O)Nc2ccc3c(c2)CCC3)cc1OC	none | Gli-Sufu confirm inactive | Gli cytotox inactive | Wnt3a cs inactive
O=C(OCC(=O)N1CCCC1)c1cc(=O)c2ccccc2o1	none (no result: aSyn 5UTR inh) | Gli-Sufu confirm inactive | Gli cytotox inactive | Wnt3a cs inactive
CN(c1ccccc1C(N)=O)S(=O)(=O)c1ccccc1	none | Gli-Sufu confirm inactive | Gli cytotox inactive | Wnt3a cs inactive
Cc1ccc(N/N=C(\C#N)C(=N)N2CCOCC2)cc1	none
COc1ccc(C(=O)C(c2ccccc2)N2CCOCC2)cc1 (stereo not drawn)	none
Cc1nnc(N/N=C/c2cc([N+](=O)[O-])c(N3CCC(C)CC3)cc2N2CCC(C)CC2)n1N	Gli-Sufu block 85 | Gli-Sufu confirm 87 | Gli cytotox 36 | Wnt3a cs inactive
Cc1nc2ccccc2c(N)c1C(=O)/C=C/c1ccccc1	Gli-Sufu block 61.3 | Gli-Sufu confirm inactive | Gli cytotox inactive | Wnt3a cs inactive
Cc1ccc2c(c1)c1c(n2CC(O)Cn2nc(C)c(Br)c2C)C(=O)CCC1 (stereo not drawn)	none (no result: TAG inh)
CCOc1ccc(-n2c(-c3ccc(Cl)cc3)c[n+]3c2SCC3)cc1	Gli-Sufu block 77.9 | Gli-Sufu confirm 74.4 | Gli cytotox 30.1 | Wnt3a cs inactive
FC(F)(F)c1ccc(N2CCN(c3cc(-c4ccccc4)nc4ncnn34)CC2)nc1	Gli-Sufu block 57.2 (no result: TAG inh) | Gli-Sufu confirm 49.3 | Gli cytotox inactive | Wnt3a cs inactive
CN(Cc1cnc2nc(N)nc(N)c2n1)c1ccc(C(=O)NC(CCC(=O)O)C(=O)O)cc1C(F)(F)F (stereo not drawn)	none (no result: Jurkat NFkB inh, aSyn 5UTR inh, 697 NFkB inh)
CON(c1nc(Cl)nc(N(C)C)n1)S(=O)(=O)c1ccccc1Cl	Gli-Sufu block 88.5 | Gli-Sufu confirm inactive | Gli cytotox inactive | Wnt3a cs inactive
CSCCC(NC(=O)c1ccco1)C(=O)N1CC(C)OC(C)C1 (stereo not drawn)	Gli-Sufu block 57.6 (no result: aSyn 5UTR inh) | Gli-Sufu confirm inactive | Gli cytotox inactive | Wnt3a cs inactive
OCC1OC(n2ccc3c(NO)ncnc32)C(O)C1O (stereo not drawn)	Gli-Sufu block 75, Shn3 inh set2 99 (no result: Jurkat NFkB inh, aSyn 5UTR inh, 697 NFkB inh) | Gli-Sufu confirm 60 | Gli cytotox 54 | Wnt3a cs 69
C=CCNC(=O)c1ccc(-c2nc3ccccc3nc2-c2ccccc2)cc1	none
O=C(Cn1c(C(F)(F)F)nc2ccccc21)Nc1ccccc1C(=O)O	none
CC(=O)/C(N=Nc1ccc(C(=O)O)cc1[N+](=O)[O-])=C(\C)O	Gli-Sufu block 80 | Gli-Sufu confirm inactive | Gli cytotox inactive | Wnt3a cs inactive
Cc1ccoc1C(=O)NCCNc1ccc(Cl)cc1[N+](=O)[O-]	none (no result: TAG inh)
COc1ccc(Cl)cc1NC(=O)COc1ccc(S(=O)(=O)N2CCOCC2)cc1C	none (no result: TAG inh)
COc1cc2nc(=S)n3[nH]c(CCn4nc(C)cc4C)nc3c2cc1OC	Gli-Sufu block 68.2 | Gli-Sufu confirm inactive | Gli cytotox inactive | Wnt3a cs inactive
CC1CCN(c2c(NCc3ccc(C(=O)N(C)C4CCCCC4)cc3)c(=O)c2=O)CC1	none
O=C(O)c1nn(CCOc2cccc(Cl)c2)c(=O)c2ccccc12	none
O=C(CSc1nc2sc3c(c2c(=O)n1-c1ccccc1)CCCC3)NCc1ccco1	Gli-Sufu block 64 | Gli-Sufu confirm inactive | Gli cytotox inactive | Wnt3a cs inactive
